Data from PubChem BioAssay AID2284196 (EPA ToxCast).
Calls of active or inactive are those of the source. The calls were made as follows: active = hit-call score of the fitted dose curve at least 0.9, where 1 is the maximum; inactive = score below 0.9.

Each compound was assayed against human Peripheral-type Benzodiazepine Receptor (PBR/TSPO) Antagonism, TSPO (gene 706) (UniProt P30536) (assay: ERF_FR_MP_hTSPO: Eurofins (ERF) Radioligand Binding LeadHunter Assay for human Peripheral-type Benzodiazepine Receptor (PBR/TSPO) Antagonism).
Chain of human Peripheral-type Benzodiazepine Receptor (PBR/TSPO) Antagonism, TSPO (gene 706) (P30536 whole entry, looked up): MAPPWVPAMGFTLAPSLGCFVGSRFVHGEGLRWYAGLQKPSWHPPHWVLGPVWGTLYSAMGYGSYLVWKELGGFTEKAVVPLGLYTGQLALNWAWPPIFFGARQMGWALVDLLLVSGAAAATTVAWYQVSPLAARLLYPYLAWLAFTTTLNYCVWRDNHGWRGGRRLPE
Protocol: ERF_FR_MP_hTSPO is a biochemical, single-readout assay that uses extracted gene-proteins in a cell-free assay. Measurements were taken 0.25 hour after chemical dosing in a 96-well plate. See PBR Human Binding (Antagonist Radioligand) Assay, Cerep.ERF_FR_MP_hTSPO is an assay component calculated from the ERF_FR_MP_hTSPO assay. It is designed to measure radioligand binding using a type of binding reporter as detected by scintillation counting with radiometry technology.Data from the assay component ERF_FR_MP_hTSPO was analyzed at the assay endpoint, ERF_FR_MP_hTSPO, in the positive analysis fitting direction relative to DMSO as the negative control and baseline of activity. Using a type of binding reporter, loss-of-signal activity can be used to understand changes in binding as they relate to gene TSPO. To generalize the intended target to other relatable targets, this assay endpoint is annotated to the membrane protein intended target family, where the subfamily is mitochondrial associated translocator protein.
Human glioblastoma U118MG cells are used to prepare peripheral benzodiazepine receptor in modified Tris-HCl buffer pH 7.4. A 100 ug aliquot is incubated with 0.2 nM [3H] PK-11195 for 15 minutes at room temprature. Non-specific binding is estimated in the presence of 10 uM PK-11195. Membranes are filtered and washed, the filters are then counted to determine [3H] […]
In the case of O=C(/C=C/c1ccc(O)cc1)CC(=O)/C=C/c1ccc(O)cc1, the AC50 is reported as 891 nM (active).
With COc1cc(CCC(=O)CC(=O)CCc2ccc(O)c(OC)c2)ccc1O the outcome was “inactive”.
